The subject of experiment [1] is HCI01 (cells of a triple-negative basal-like breast cancer xenograft). In words: cell viability (% of vehicle); higher = less cytotoxic. The note with it: 10 µM; 72 h.
The subject of experiment [2] is HCI11 (cells of an ER-positive luminal breast cancer xenograft). The experiment is described as above. The note with it: 10 µM; 72 h.
For experiment [3], the system named is HCI13 (cells of an ER-positive luminal breast cancer xenograft). The description is as above. The note with it: 10 µM; 72 h.
Experiment [4] relates to HCI16 (cells of a triple-negative basal-like breast cancer xenograft). Described as above. The following applies: 10 µM; 72 h.
Experiment [5] relates to WHIM2 (cells of a triple-negative basal-like breast cancer xenograft). Described as above. The following applies: 10 µM; 72 h.
Experiment [6] has as its system HCI03 (cells of an ER-positive luminal breast cancer xenograft). The description is as above. The following applies: 10 µM; 72 h.
Experiment [7] has as its system UCD52 (cells of a triple-negative basal-like breast cancer xenograft). The description is as above. The note with it: 10 µM; 72 h.
Experiment [8] relates to HCI09 (cells of a triple-negative luminal androgen receptor type breast cancer xenograft). The description is as above. The note with it: 10 µM; 72 h.
Experiment [9] has as its system WHIM30 (cells of a triple-negative basal-like breast cancer xenograft). The experiment is described as above. The following applies: 10 µM; 72 h.
Experiment [10] has as its system HCI01. In words: cell viability of combination (% of vehicle); higher = less cytotoxic. The note with it: 1 µM; 72 h; partner dose: 10 nM. As to the method:
(§1)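 PDX cells were treated for 72 h with each drug at 1 µM plus carfilzomib (10 nM; 100 nM for WHIM2). Luciferase viability is expressed as percent of vehicle.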

For experiment [11], the system named is UCD52. The description is as above. The note with it: 1 µM; 72 h; partner dose: 10 nM. As for the experimental part: as §1

The structures appear in SMILES notation. ± gives the standard deviation of the averaged measurements.

`Nc1nc(NC2CC2)c2ncn(C3C=CC(CO)C3)c2n1` (stereo not given) [Abacavir]: the cell viability was found to be 173 ± 35 in experiment [1]; 118 in experiment [2]; 193 ± 30 in experiment [3]; 121 in experiment [4]; 179 ± 28 in experiment [5].
Turning to `O=c1c(-c2ccc(O)cc2)coc2cc(O)ccc12` [Daidzein], the cell viability is 146 ± 37 in [1]; 155 in [6]; 114 in experiment [2]; 180 in [4]; 149 ± 13 in [7]; 119 ± 7.2 in [5].
For `CO[C@H]1C[C@@H]2CC[C@@H](C)[C@@](O)(O2)C(=O)C(=O)N2CCCC[C@H]2C(=O)O[C@H]([C@@H](C)C[C@@H]2CC[C@@H](OCCO)[C@H](OC)C2)CC(=O)[C@H](C)/C=C(\C)[C@@H](O)[C@@H](OC)C(=O)[C@H](C)C[C@H](C)/C=C/C=C/C=C/1C` [Everolimus (RAD001)], the cell viability was 69.8 in experiment [6]; 27.5 ± 4 in experiment [8]; 102 in experiment [2]; 54.91 ± 0.39 in experiment [3]; 179 in [4]; 55.2 ± 9.9 in experiment [7]. The values for the cell viability in experiment [5] and in experiment [9] were 41.9 ± 4.8 and 160 ± 35, respectively.
As to `CCCCOc1ccc(CC(=O)NO)cc1` [Bufexamac], the cell viability in [1] is 182.8 ± 1.2; in experiment [8], 140 ± 6.6; in experiment [2], 173; in [3], 141 ± 35; in [7], 148 ± 29; in [5], 112 ± 2.7. Moreover, in experiment [9], the cell viability came out at 102 ± 3.6.
`CCN(CC)CCNC(=O)c1ccc(N)cc1.Cl` [Procainamide HCl]: the cell viability in [1] was 110 ± 3.9; in experiment [8], 108 ± 4.1; in experiment [2], 95.8; in experiment [3], 98 ± 2.4; in [4] it was 116; in [7], 100 ± 7.8. For the same compound, the cell viability worked out at 110 ± 10 in experiment [5] and 197 ± 10 in [9].
For `O=C(C=CC=Cc1ccc2c(c1)OCO2)N1CCCCC1` [Piperine], the cell viability in [1] amounted to 158 ± 4; in experiment [2] it was 134; in experiment [4] it was 131; in experiment [5], 117 ± 0.57; in experiment [9], 111.83 ± 0.044.
Take `Cl.Nc1ccc(N=Nc2ccccc2)c(N)n1` [Phenazopyridine HCl]: the cell viability in experiment [1] came to 196 ± 12; in experiment [2], 136; in experiment [4], 200; in experiment [5], 191 ± 47.
Consider `CC(C)Cc1ccc(C(C)C(=O)O)cc1.NCCCCC(N)C(=O)O` (stereo not given) [Ibuprofen Lysine], for which the cell viability in experiment [6] was determined as 130; in experiment [8], 106 ± 12; in [2] it was 138; in [3], 131 ± 6.2; in experiment [4] it was 162; in [7], 132 ± 29. In addition, the cell viability in [5] turned out to be 84.8 ± 3.6; in experiment [9], 170 ± 23.
With `N#CCC(C1CCCC1)n1cc(-c2ncnc3[nH]ccc23)cn1` (stereo not given), the cell viability turned out to be 185 in experiment [6]; 106 ± 19 in [8]; 129 in [2]; 76.1 ± 14 in [3]; 106 in experiment [4]; 117.7 ± 0.47 in [7]. Moreover, the cell viability in [5] was 134 ± 12; in [9], 187.4 ± 1.7.
As to `O=C(O)C1=CC(=NNc2ccc(S(=O)(=O)Nc3ccccn3)cc2)C=CC1=O` [Sulfasalazine], the cell viability in experiment [6] was 124; in experiment [8], 119 ± 9.1; in [2], 137; in experiment [3] it was 161 ± 27; in experiment [4], 180; in experiment [7], 100 ± 5. Moreover, the cell viability turned out to be 105 ± 8.7 in [5] and 181 ± 26 in experiment [9].
With `CC(=O)c1c(C)c2cnc(Nc3ccc(N4CCNCC4)cn3)nc2n(C2CCCC2)c1=O.O=S(=O)(O)CCO`, the cell viability in experiment [1] came to 154 ± 77; in experiment [8] it was 78 ± 29; in [2], 154; in experiment [3], 179 ± 75; in experiment [4] it was 180; in experiment [7] it was 105 ± 7.7. Further, the cell viability in [5] turned out to be 103 ± 13; in [9], 145 ± 2.8.
Take `C#Cc1cccc(Nc2ncnc3cc(OC)c(OCCCCCCC(=O)NO)cc23)c1`: the cell viability came out at 105 in [6]; 22.1 ± 10 in experiment [8]; 4.55 in [2]; 77.52 ± 0.49 in experiment [3]; 44.4 ± 5 in experiment [5].
On to `CC(C=CC1=C(C)CCCC1(C)C)=CC=CC(C)=CC(=O)O` [Tretinoin (Aberela)], for which the cell viability in experiment [6] worked out at 143; in experiment [2], 149; in [3] it was 146 ± 12; in experiment [4], 175; in experiment [5] it was 58.5 ± 19.
For `CCCCc1oc2ccc(NS(C)(=O)=O)cc2c1C(=O)c1ccc(OCCCN(CCCC)CCCC)cc1.Cl` [Dronedarone HCl] + CC(C)C[C@H](NC(=O)[C@H](CCc1ccccc1)NC(=O)CN1CCOCC1)C(=O)N[C@@H](Cc1ccccc1)C(=O)N[C@@H](CC(C)C)C(=O)[C@@]1(C)CO1 [Carfilzomib], the results for the “cell viability of combination” value in experiment [10] and in [11] were 92.3 and 59.9, respectively.
Consider `O=c1c(-c2ccc(O)cc2)coc2cc(O)cc(O)c12` [Genistein], for which the cell viability is 160 in experiment [6]; 129 in experiment [2]; 183 in [4]; 189 ± 34 in [7]; 121 ± 5.2 in experiment [5].
For `CC(=O)Oc1ccccc1C(=O)Nc1ncc([N+](=O)[O-])s1` [Nitazoxanide], the cell viability in experiment [8] came out at 161 ± 140; in experiment [2] it was 168; in experiment [4] it was 128; in experiment [7] it was 154 ± 8.6.
As for `CC(=Cc1ccccc1)C=C1SC(=S)N(CC(=O)O)C1=O` [Epalrestat], the cell viability in experiment [6] is 112; in experiment [2], 96.4; in experiment [3], 170 ± 10; in experiment [4], 102; in experiment [7] it was 102 ± 11; in [9] it was 134 ± 29.
For the compound `CC(=O)C1(O)Cc2c(O)c3c(c(O)c2C(OC2CC(N)C(O)C(C)O2)C1)C(=O)c1ccccc1C3=O.Cl` (stereo not given) [Idarubicin HCl] + CC(C)C[C@H](NC(=O)[C@H](CCc1ccccc1)NC(=O)CN1CCOCC1)C(=O)N[C@@H](Cc1ccccc1)C(=O)N[C@@H](CC(C)C)C(=O)[C@@]1(C)CO1 [Carfilzomib], the “cell viability of combination” value is 187 in experiment [10] and 21.1 in experiment [11].
Turning to `COc1cccc(-c2ccc(NC(=O)C3=C(C(=O)O)CCC3)c(F)c2)c1` [Vidofludimus], the cell viability in experiment [2] was found to be 99.5.

The values above are taken from the supplement of paper PMC6992640.
